# According to article PMC7155171, “Probing the Open Global Health Chemical Diversity Library for Multistage-Active Starting Points for Next-Generation Antimalarials” (ACS Infectious Diseases, 2020):
# What was measured:
# [1] = test system: P. berghei liver stage (PbLuc); set-up: species or system HepG2-A16-CD81; P. berghei luciferase sporozoite infection of hepatocytes, liver stage luminescence; settings: inhibitor; for PbLuc primary screen (10uM): inhibition % (n=1): 48 h
# [2] = test system: HepG2-A16-CD81 hepatocytes; set-up: Uninfected hepatocyte viability, CellTiter-Glo luminescence; settings: cytotoxicity primary screen, inhibitor
Compound,PbLuc primary screen (10uM): inhibition % (n=1) [1],PbLuc primary screen (2uM): inhibition % (n=1) [1],HepG2 toxicity primary screen (10uM): inhibition % (n=1) [2]
CN(CCCc1ccccc1)C(=O)CCC1=NC(=C2N=CN=N2)NO1 [DDD01062165],22%,-4.851%,-44.845%
Cn1nc(C2CC2)c(-c2ccc3c(c2)OCO3)c1N [DDD01074640],16.5%,58.6%,-47.475%
CCCc1nn(C)c(N)c1-c1ccc2c(c1)OCO2 [DDD01074641],27.6%,5.918%,-51.45%
Cc1[nH]n(C2CCCCC2)c2nc(C(C)(C)CN3CCOCC3)nc1-2 [DDD01254749],-16.9%,48.54%,-3.64%
CCc1c(C)nn2c(=O)cc(C3CCN(C(=O)c4ccccn4)C3)[nH]c12 (stereo not drawn) [DDD01056906],44.95%,-16.2%,6.7%
COc1cc2c(cc1-c1nc3c[nH]n(C(C)C)c-3n1)OCO2 [DDD01249461],7.31%,60.13%,-6.85%
COc1ccc(F)cc1-c1nc2c(C3CC3)[nH]n(C)c-2n1 [DDD01250494],-12.1%,-45.41%,-2.18%
Cc1nc(=O)cc(CCNC(=O)CC[C@@H]2CCCN3CCCC[C@H]23)[nH]1 [DDD01256003],44.8%,42.6913%,0.956%
CSc1cccc(NC(=O)Nc2c(O)c3ccccc3oc2=O)c1 [DDD01037688],1.86%,28.0462%,4.45%
CCc1ccc(C(C)NC(=O)CCC2=NC(=C3N=CN=N3)NO2)cc1 (stereo not drawn) [DDD01068289],38.8%,-21.47%,-1.98%
CCc1cc(=O)n2nc(C3CCN(C(=O)c4ccccn4)CC3)cc2[nH]1 [DDD01057364],-2.695%,26.22%,2.29%
COc1cc(F)ccc1-c1nc2c(C3CC3)[nH]n(C)c-2n1 [DDD01248843],-24.9%,-27.89%,-1.72%
COc1cccc(C2=NN=CC2=C2NC(CN3CCCC3)=NO2)c1 [DDD01247208],34%,45.82%,-23.2%
Cc1ncc(CN2CCc3c([nH]c4cc(C5CC5)nn4c3=O)C2)n1C [DDD01058398],47.1%,42.53%,6.62%
CCc1cc(=O)n2nc(C3CCN(C(=O)c4ccncc4)CC3)cc2[nH]1 [DDD01057177],32.85%,-9.67%,3.51%
Clc1cccc(-c2cccc(N3CCC(NC4CCOCC4)CC3)c2)c1 [DDD01252000],84%,-46.68%,-4.24%
Cc1nnsc1C(=O)N1CCCCC1c1cc2[nH]c(C)c(C)c(=O)n2n1 (stereo not drawn) [DDD01059036],19.3%,-26.26%,-5.93%
CC(NC(=O)CCC1=NC(=C2N=CN=N2)NO1)c1ccc(F)cc1F (stereo not drawn) [DDD01068293],33.4%,-26.534%,-2.05%
CCn1[nH]cc2nc(-c3cc(OC)c(OC)cc3OC)nc1-2 [DDD01254934],26.5%,13.04%,-2.61%
Cn1cc(C(=O)N2CCCC(c3cc(=O)n(C)[nH]3)C2)cn1 (stereo not drawn) [DDD01060486],19.6%,27.39%,-21.6%
CCc1c(C)[nH]c2cc(C3CCN(Cc4cccnc4)C3)nn2c1=O (stereo not drawn) [DDD01060570],-33.4%,31.56%,-25.4%
COCCCC(=O)N1CC(=O)Nc2cc(Br)ccc21 [DDD01075689],-20.4%,22.41%,5.89%
COc1cccc(Cn2nc(C)c3c(NC(=O)C(C)OC)[nH]nc32)c1 (stereo not drawn) [DDD01063202],39.7%,-10.78%,-2.03%
Cc1[nH]c2cc(C3CCN(Cc4ccccc4F)C3)nn2c(=O)c1C (stereo not drawn) [DDD01060615],61.7%,28.64%,5.52%
CCC(CO)N(Cc1cccnc1)C(=O)c1ccc(C(F)(F)F)[nH]c1=O (stereo not drawn) [DDD01253913],-28.9%,20.89%,-1.12%
Fc1cccc(C2=NN=CC2=C2NC(CN3CCOCC3)=NO2)c1 [DDD01244908],13.7%,24.36%,-7.58%
Cc1ccc(S(=O)(=O)Cc2noc([C@@H]3C[C@@H](O)CN3C(C)C)n2)cc1 [DDD01025534],44.5%,0.1961%,0.317%
Cc1[nH]c2cc(C3CCN(Cc4cccc(F)c4F)C3)nn2c(=O)c1C (stereo not drawn) [DDD01270135],90.4%,18.8%,0.333%
CCn1[nH]cc2nc(-c3cc4c(cc3OC)OCO4)nc1-2 [DDD01244413],-7.2%,27.42%,-2.99%
CCc1c(C)nn2c(=O)cc(C3CCN(C(=O)c4ccn(C)n4)C3)[nH]c12 (stereo not drawn) [DDD01056907],3.623%,-25.98%,7.915%
